From PubChem BioAssay
Values joined by “and” are separate entries in the source; they are usually repeats but may differ in a detail not shown here. Equal values may be shown once. Records with an inconclusive call do not appear. Active and inactive are the calls of the source. Unless noted, no rule for the calls is given here.

Key:
[1] = stimulators of insulin release from INS-1E, primary screen, cell-based, 5 mM glucose, NPC library (AID 1117329;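 active = compound raises insulin release from rat beta cells at 5 mM glucose, no numeric limit stated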); details: rat INS-1E insulin secretion, at 10 µM, stronger effect = higher value
[2] = growth inhibition of GSK3B-pretreated HCT116 cells – cell-based, CellTiter-Glo, 0.2 to 20 µM (AID 1117336;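 active = compounds lowering colon cancer cell viability after pretreatment blocking the GSK3B kinase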); details: HCT116 viability after GSK3B inhibitor, at 20 µM, stronger effect = higher value
[3] = inhibition of endothelial tube formation, primary screen, imaging, VEGF stimulated, CD31 staining, tube area, NPC library (AID 1117340;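 active = compound that reduces growth-factor-driven endothelial tube area in a mixed cell culture, no cutoff stated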); details: VEGF-stimulated ADSC/ECFC co-culture, at 10 µM, stronger effect = higher value
[4] = glucagon-like peptide 1 release enhancers, primary assay, NCI-H716 cell line, NPC library (AID 1117341;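 active = compound raises GLP1 secretion from the human gut endocrine cells, with no numeric limit stated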); details: NCI-H716 cells, at 10 µM, stronger effect = higher value
[5] = HCT116 colon cancer cell growth inhibition, primary screen, CellTiter-Glo luminescence, NPC library (AID 1117342;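 active = compounds that lower survival of HCT116 colon cancer cells in the luminescence readout, no numeric limit stated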); details: at 20 µM (top of the series)
[6] = CellTiter-Glo luminescent readout of SW480 viability loss, NPC library primary (AID 1117343;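 active = compounds that lower viability of the colon cancer cells in the luminescence readout, with no numeric limit stated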); details: CellTiter-Glo luminescence; at 20 µM (top of the series)
[7] = decreased DLD-1 cellular survival, CellTiter-Glo luminescent readout, NPC compound collection, primary HTS (AID 1117346;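 active = compounds that lower survival of DLD-1 colon cancer cells in the luminescence readout, no cutoff given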); details: DLD-1 viability, CellTiter-Glo luminescence; at 20 µM (top of the series)
[8] = modulation of C. elegans fzo-1 (AID 1259413);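 also: fzo-1 mutant C. elegans worms in liquid wells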; details: C. elegans fzo-1 modulator screen, mean read-out; stronger effect = higher value
[9] = differential killing of epithelial or mesenchymal cells, primary screen, imaging, PC-3E GFP, TEM4-18 mCherry, co-culture (AID 1345086;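 active = compounds killing one labelled cell type while sparing the other, by normalised counts and ratio limits, not self-fluorescent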;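 as to all read-outs here: cells exposed to compound for 72 h before imaging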;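 as to red/green cell ratio (normalised): normalised mesenchymal count divided by normalised epithelial count so high means epithelial killing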); details: imaging cell counts, at 1 µM; for red/green cell ratio (normalised): actives lie on both sides, counts scaled to control wells, 1 = unselective
[10] = growth inhibition of DIPG glioma cells, dose response, cell-based, SU-DIPG-XIII, MIPE4.0, CellTiter-Glo, qHTS (AID 1347061; cut-off not given, nearly all actives have AC50 up to about 37 µM;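 also: cells exposed to compound for 48 hours before readout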); details: SU-DIPG-XIII viability, CellTiter-Glo ATP luminescence
[11] = growth inhibition of DIPG glioma cells, dose response, cell-based, JHH-DIPG-1, MIPE4.0, CellTiter-Glo, qHTS (AID 1347062; cut-off not given, nearly all actives have AC50 up to about 27 µM;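 as to AC50: cells exposed to compound for two days before readout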); details: JHH-DIPG-1 viability, CellTiter-Glo ATP luminescence
[12] = growth inhibition of DIPG glioma cells, dose response, cell-based, SU-DIPG-IV, MIPE4.0, CellTiter-Glo, qHTS (AID 1347063; cut-off not given, nearly all actives have AC50 up to about 30 µM;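 also: compound exposure lasted 48 hours before the viability readout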); details: SU-DIPG-IV viability, CellTiter-Glo ATP luminescence
[13] = growth inhibition of DIPG glioma cells, dose response, cell-based, SU-DIPG-XVII, MIPE5.0, CellTiter-Glo, qHTS (AID 1347060; cut-off not given, nearly all actives have AC50 up to about 26 µM;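 as to AC50: cells exposed to compound for 48 hours before viability readout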); details: SU-DIPG-XVII viability, CellTiter-Glo ATP luminescence
[14] = system: Aerobactin synthetase IucA (Klebsiella pneumoniae); assay: IucA aerobactin synthetase inhibitors, biochemical, Tocris library, absorbance (AID 1345561); details: purified IucA enzyme assay, absorbance (OD) read-out; stronger effect = lower value;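 tested at 8 µM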;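 also: 100% = enzyme without compound and 0% = no enzyme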
[15] = growth inhibition of DIPG glioma cells, dose response, cell-based, SU-DIPG-XIII, MIPE5.0, CellTiter-Glo, qHTS (AID 1347064; cut-off not given, nearly all actives have AC50 up to about 23 µM); details: SU-DIPG-XIII viability, CellTiter-Glo ATP luminescence
[16] = measured here: epithelial PC-3E GFP cell survival
[17] = measured here: mesenchymal TEM4-18 mCherry cell survival

For `CC(c1cc2ccccc2s1)N(O)C(N)=O` (configuration not stated), the insulin secretion stimulation [1] was -0.1% (inactive), the viability decrease [2] was -6.5% (inactive) and the tube area decrease [3] was -39.9% (inactive). The GLP1 secretion stimulation [4] was -1.4% (inactive), the inhibition of viability [5] was -15.9% (inactive) and the viability decrease (inhibition) [6] was 9.4% (inactive). For the same molecule, the viability decrease (inhibition) [7] was -3.8% (inactive), the mean signal [8] was 255 (inactive) and the red/green cell ratio (normalised) [9] was 0.83 (inactive). The normalised cell number [9, 16] was 1.22, the normalised cell number [9, 17] was 1.01 and the outcome [10] was “inactive”. The outcome [11] was “inactive” and the outcome [12] was “inactive”.
In the case of `CC[C@@]1(O)C(=O)OCc2c1cc1n(c2=O)Cc2cc3c(CN(C)C)c(O)ccc3nc2-1`, the insulin secretion stimulation [1] is reported as 0.5% (inactive), the viability decrease [2] is reported as 61.2% (active) and the tube area decrease [3] is reported as 107% (active). For the same molecule, the GLP1 secretion stimulation [4] was -4.3% (inactive), the inhibition of viability [5] was 52.2% (active) and the viability decrease (inhibition) [6] was 75% (active). The viability decrease (inhibition) [7] was 67.8% (active), the mean signal [8] was 251 (inactive) and the red/green cell ratio (normalised) [9] was 1.81 (inactive). The normalised cell number [9, 16] was 0.19, the normalised cell number [9, 17] was 0.34 and the AC50 [13] was 0.0525 µM (active). For the same molecule, the AC50 [11] was 8.33 µM (active) and the AC50 [12] was 0.332 µM (active).
With `Brc1c(NC2=NCCN2)ccc2nccnc12` the insulin secretion stimulation [1] was 0.4% (inactive), the viability decrease [2] was 27% (inactive) and the tube area decrease [3] was -5.2% (inactive). For the same molecule, the GLP1 secretion stimulation [4] was -3.1% (inactive), the inhibition of viability [5] was 15.1% (inactive) and the viability decrease (inhibition) [6] was 7.7% (inactive). The viability decrease (inhibition) [7] was -3.7% (inactive), the mean signal [8] was 249 (inactive) and the remaining activity [14] was 80.2% (inactive) and 100% (inactive).
In the case of `COc1cc(-c2ccc(=O)[nH]n2)ccc1OC(F)F`, the insulin secretion stimulation [1] is reported as 0.6% (inactive), the viability decrease [2] is reported as -6.05% (inactive) and the tube area decrease [3] is reported as 99.9% (active). For the same molecule, the GLP1 secretion stimulation [4] was 11.6% (inactive), the inhibition of viability [5] was -6.7% (inactive) and the viability decrease (inhibition) [6] was 11.4% (inactive). For the same molecule, the viability decrease (inhibition) [7] was 4.45% (inactive), the mean signal [8] was 244 (inactive) and the remaining activity [14] was 112% (inactive).
In the case of `O=C1Nc2ccc(Cl)cc2[C@@](C#CC2CC2)(C(F)(F)F)O1`, the insulin secretion stimulation [1] is reported as 11.3% (inactive), the viability decrease [2] is reported as 86.5% (active) and the tube area decrease [3] is reported as -16% (inactive). For the same molecule, the GLP1 secretion stimulation [4] was 21% (active), the inhibition of viability [5] was 87.9% (active) and the viability decrease (inhibition) [6] was 114% (active). For the same molecule, the viability decrease (inhibition) [7] was 49.4% (inactive), the mean signal [8] was 218 (inactive) and the outcome [11] was “inactive”. The AC50 [12] was 29.6 µM (active).
With `Cc1nc2ccc(CN(C)c3ccc(C(=O)N[C@@H](CCC(=O)O)C(=O)O)s3)cc2c(=O)[nH]1` the insulin secretion stimulation [1] was -5.7% (inactive), the viability decrease [2] was 83.7% (active) and the tube area decrease [3] was 62.5% (active). For the same molecule, the GLP1 secretion stimulation [4] was 1% (inactive), the inhibition of viability [5] was 78.2% (active) and the viability decrease (inhibition) [6] was 117% (active). For the same molecule, the viability decrease (inhibition) [7] was 56.2% (active), the mean signal [8] was 269 (inactive) and the outcome [13] was “inactive”. The outcome [11] was “inactive” and the outcome [15] was “inactive”.
With `O=C(O)/C=C(\CC(=O)O)C(=O)O` the insulin secretion stimulation [1] was -2.3% (inactive), the viability decrease [2] was 0.55% (inactive) and the tube area decrease [3] was 5.8% (inactive). The GLP1 secretion stimulation [4] was 3.5% (inactive), the inhibition of viability [5] was 7.4% (inactive) and the viability decrease (inhibition) [6] was 39.3% (inactive). The viability decrease (inhibition) [7] was 11.3% (inactive), the red/green cell ratio (normalised) [9] was 1.06 (inactive) and the normalised cell number [9, 16] was 1.18. For the same molecule, the normalised cell number [9, 17] was 1.25.
For `CNCCCCOc1ccccc1Cc1ccccc1`, the insulin secretion stimulation [1] was 19.5% (inactive), the viability decrease [2] was 82.8% (active) and the tube area decrease [3] was 41% (active). For the same molecule, the GLP1 secretion stimulation [4] was 7.5% (inactive), the inhibition of viability [5] was 95.4% (active) and the viability decrease (inhibition) [6] was 85.7% (active). For the same molecule, the viability decrease (inhibition) [7] was 50.3% (active), the mean signal [8] was 234 (inactive) and the remaining activity [14] was 120% (inactive).
In the case of `CCCCCCCCCCCCCCCCC(C(=O)O)C(O)(CC(=O)O)C(=O)O` (configuration not stated), the insulin secretion stimulation [1] is reported as 3.2% (inactive), the viability decrease [2] is reported as 99.8% (active) and the tube area decrease [3] is reported as -7.3% (inactive). The GLP1 secretion stimulation [4] was -2.9% (inactive), the inhibition of viability [5] was 99.3% (active) and the viability decrease (inhibition) [6] was 103% (active). The viability decrease (inhibition) [7] was 102% (active), the red/green cell ratio (normalised) [9] was 1.03 (inactive) and the normalised cell number [9, 16] was 1. It also gave a normalised cell number [9, 17] of 1.03.
With `CN1CCN(c2cc3c(cc2F)c(=O)c(C(=O)O)cn3-c2ccc(F)cc2)CC1` the insulin secretion stimulation [1] was -1.1% (inactive), the viability decrease [2] was 9.9% (inactive) and the tube area decrease [3] was -7.2% (inactive). For the same molecule, the GLP1 secretion stimulation [4] was 0.1% (inactive), the inhibition of viability [5] was 17.4% (inactive) and the viability decrease (inhibition) [6] was -0.8% (inactive). For the same molecule, the viability decrease (inhibition) [7] was 2.2% (inactive), the red/green cell ratio (normalised) [9] was 1.21 (inactive) and 1.18 (inactive) and the normalised cell number [9, 16] was 0.99 and 0.72. The normalised cell number [9, 17] was 1.2 and 0.85.
For `CC(C)(C)NC(=O)[C@@H]1CN(Cc2cccnc2)CCN1C[C@@H](O)C[C@@H](Cc1ccccc1)C(=O)N[C@H]1c2ccccc2C[C@H]1O`, the insulin secretion stimulation [1] was 6.7% (inactive), the viability decrease [2] was -0.8% (inactive) and the tube area decrease [3] was 7.2% (inactive). The GLP1 secretion stimulation [4] was 4.1% (inactive), the inhibition of viability [5] was 10% (inactive) and the viability decrease (inhibition) [6] was -7.5% (inactive). The viability decrease (inhibition) [7] was -9.3% (inactive), the mean signal [8] was 283 (inactive) and the AC50 [10] was 1.32 µM (active).
In the case of `Nc1nc(F)nc2c1ncn2[C@@H]1O[C@H](CO)[C@@H](O)[C@@H]1O`, the insulin secretion stimulation [1] is reported as -0.6% (inactive), the viability decrease [2] is reported as 12.6% (active) and the tube area decrease [3] is reported as 106% (active). The GLP1 secretion stimulation [4] was -2% (inactive), the inhibition of viability [5] was 38% (inactive) and the viability decrease (inhibition) [6] was 17.2% (inactive). The viability decrease (inhibition) [7] was 19.4% (inactive), the mean signal [8] was 243 (inactive) and the remaining activity [14] was 101% (inactive). For the same molecule, the AC50 [13] was 10.5 µM (active).
With `C[C@@H]1CN(c2c(F)c(F)c3c(=O)c(C(=O)O)cn(C4CC4)c3c2F)C[C@H](C)N1` the insulin secretion stimulation [1] was -0.9% (inactive), the viability decrease [2] was -4.4% (inactive) and the tube area decrease [3] was -17.5% (inactive). For the same molecule, the GLP1 secretion stimulation [4] was -0.3% (inactive), the inhibition of viability [5] was 4.9% (inactive) and the viability decrease (inhibition) [6] was 24.4% (inactive). For the same molecule, the viability decrease (inhibition) [7] was -6.7% (inactive), the red/green cell ratio (normalised) [9] was 1.1 (inactive) and 1 (inactive) and the normalised cell number [9, 16] was 1.07 and 1.13. The normalised cell number [9, 17] was 1.18 and 1.13.
With `Clc1ccc2nsnc2c1NC1=NCCN1` the insulin secretion stimulation [1] was 0.4% (inactive), the viability decrease [2] was 1.1% (inactive) and the tube area decrease [3] was -9.7% (inactive). The GLP1 secretion stimulation [4] was 2.7% (inactive), the inhibition of viability [5] was 11.7% (inactive) and the viability decrease (inhibition) [6] was 8% (inactive). The viability decrease (inhibition) [7] was 6% (inactive), the mean signal [8] was 249 (inactive) and the remaining activity [14] was 113% (inactive). The outcome [13] was “inactive”, the outcome [10] was “inactive” and the outcome [15] was “inactive”.
For `Cc1nc2n(c(=O)c1CCN1CCC(c3noc4cc(F)ccc34)CC1)CCC[C@H]2O`, the insulin secretion stimulation [1] was 1.1% (inactive), the viability decrease [2] was -7.1% (inactive) and the tube area decrease [3] was 8.8% (inactive). The GLP1 secretion stimulation [4] was -0.7% (inactive), the inhibition of viability [5] was 20.5% (inactive) and the viability decrease (inhibition) [6] was -9.1% (inactive). For the same molecule, the viability decrease (inhibition) [7] was -6.6% (inactive), the red/green cell ratio (normalised) [9] was 1.17 (inactive) and the normalised cell number [9, 16] was 0.84. It also gave a normalised cell number [9, 17] of 0.98.
